Rows were chosen to be rich in hits. Some 4.1% of all compounds tested hit in one or more screens of this group.
DAX1 inh-1: DAX1 (NR0B1) inhibitors, primary screen, cell-based, HEK293, Gal4-DAX1, luciferase luminescence; inhibition, % at 6.75 µM; HEK293 Gal4-DAX1 luciferase reporter; 340,000 tested, 0.99% active; Nuclear receptor subfamily 0 group B member 1 (Homo sapiens), P51843;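 active = inhibition above the mean over all tested compounds plus 3 SD, cut at about 4.2% in these data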;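 note: 0% = DAX1-transfected cells with DMSO and 100% = empty-vector control cells with DMSO; inhibition shows as a rise in luminescence from relieved DAX1 repression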
Target sequence (P51843 207-470 limits assumed): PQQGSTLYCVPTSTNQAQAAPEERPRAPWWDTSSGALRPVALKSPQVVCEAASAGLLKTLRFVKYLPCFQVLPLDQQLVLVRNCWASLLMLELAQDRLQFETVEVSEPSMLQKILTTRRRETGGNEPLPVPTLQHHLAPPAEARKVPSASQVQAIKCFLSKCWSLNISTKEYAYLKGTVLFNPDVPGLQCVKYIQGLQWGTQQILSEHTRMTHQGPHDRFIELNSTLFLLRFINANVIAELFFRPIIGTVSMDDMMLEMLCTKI
hcDAF-12 act: H. contortus DAF-12 nuclear receptor activators, primary screen, cell-based, luminescence, HEK293, lit1-tk-luc reporter; HEK293 hcDAF-12 lit1-tk-luc reporter; 0% DMSO, 100% Δ7-dafachronic acid; AID 652067, 2013; 370,000 tested, 1.4% active; activation, % at 6.8 µM;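 active = activation above the mean of all tested compounds plus 3 SD, cut at about 5.5% in these data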;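 note: 100% = response to 3 µM Δ7-dafachronic acid high control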
hgDAF12 agonist: H. glycines DAF-12 receptor agonists, primary screen, cell-based, luminescence, HEK293, GAL4 fusion, UAS-luciferase; 370,000 tested, 1.8% active; activation, % at 6.8 µM; HEK293 GAL4-hgDAF12 UAS-luciferase reporter, agonist luminescence; normalized to butyrate control; Nuclear hormone receptor DAF-12 (Heterodera glycines), GAL4 fusion;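 active = activation above a cutoff set at the mean of all screened compounds plus 3 SD, cut at about 10% in these data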;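 note: 0% = DMSO wells and 100% = sodium butyrate wells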
DAX1 inh-2: DAX1 (NR0B1) inhibitors on StAR promoter, primary screen, cell-based, luminescence, SF-1 (NR5A1), full-length DAX-1 | 370,000 tested, 1.1% active | HEK293T StAR-luciferase reporter, SF-1/DAX-1 repression relief | AID 652010, 2013 | inhibition, % at 6.8 µM;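 active = inhibition above the mean over all tested compounds plus 3 SD, cut at about 3.6% in these data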;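 note: 0% = DAX-1 cells with DMSO and 100% = cells lacking DAX-1 with DMSO; higher inhibition means more luminescence from relief of DAX-1 repression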
ssDAF12 agonist: S. stercoralis DAF-12 nuclear receptor activators, primary screen, cell-based, luminescence, HEK293, GRIP1 co-expression, lit1-tk-luc; 370,000 tested, 1% active; activation, % at 6.8 µM; Nuclear hormone receptor DAF-12 (Strongyloides stercoralis); HEK293 ssDAF-12/GRIP1 lit1-tk-luc reporter; % of 3 µM dafachronic acid response; AID 652126, 2013;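 active = activation above the mean over all tested compounds plus 3 SD, cut at about 0.9% in these data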;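 note: 0% = DMSO-only wells and 100% = 3 µM delta7-dafachronic acid wells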
* marks the source's active call; other numbers are inactive results; x = no result shown.

SMILES | DAX1 inh-1 | hcDAF-12 act | hgDAF12 agonist | DAX1 inh-2 | ssDAF12 agonist
O=S1(=O)c2ccc(N3CC[C@H](O)C3)cc2O[C@H]2CCN1C2 | x | 1.3 | -1.6 | -1.8 | -1.5
Cn1c(=O)c(C(=O)NNC(=O)c2ccc(Br)cc2)c(O)c2ccccc21 | 4.5* | 3.6 | -0.4 | -0.3 | -0.2
CC(=O)N/C(N)=N/c1nc2cc(C)ccc2o1 | 1.8 | 3.5 | 10.6* | 2.3 | 0.9
COc1ccccc1C(=O)Nc1sc2c(c1C(N)=O)CCCC2 | 0.6 | 3.0 | 2.6 | 0.4 | 0.9*
Nc1ccc(N=Nc2ccccc2)cc1[N+](=O)[O-] | 2.1 | 5.6* | 12.1* | 1.9 | 3.0*
O=C(CN1C(=O)CCSc2ccccc21)Nc1cccc(Cl)c1F | x | -1.0 | 0.0 | -1.2 | -1.7
CC1(C)CC(=O)C(C(N)=NC(=O)c2ccccc2)=C(O)C1 | -1.5 | -2.2 | 3.3 | 0.2 | -1.3
C(=Cc1cnnc2ccccc12)c1ccccc1 | 2.1 | 2.6 | 12.9* | 2.1 | 0.6
COCC(=O)Nc1nc2ccccc2s1 | 1.9 | 6.0* | 6.4 | 1.4 | 0.3
CC(C)CNS(=O)(=O)/C=C/c1ccccc1CCNC(=O)OC(C)(C)C | x | -2.6 | -0.4 | -2.0 | -0.9
CCC1CCC/C1=N\NC(=O)c1ccccc1C (centres undefined) | 5.3* | 2.4 | 4.6 | 0.2 | 0.1
O=[N+]([O-])c1cc(C=Nc2ccc3ccccc3c2)ccc1Br | 1.4 | 1.7 | 4.8 | 0.8 | 1.2*
CC(=O)c1cccc(NC(=O)c2cnn3c(C)cc(C)nc23)c1 | x | -2.8 | 5.5 | x | -2.0
Cc1ccc(/C=N/n2c(C)nc3ccccc3c2=O)o1 | 4.5* | 0.9 | 1.7 | 0.1 | -1.3
COC(=O)c1ccc(Cn2ccc3ccc(-c4ccc5ccn(Cc6ccc(OC)cc6)c5c4)cc32)cc1 | x | 3.3 | 0.9 | 0.0 | -0.4
C#CCNC(=O)C[C@H]1C[C@@]2(C(=O)OC)C(=C[C@H](COCc3ccccc3)O[C@@H]2C)N(Cc2ccccc2)C1=O | x | -0.1 | 0.3 | -0.7 | -0.6
O=C(c1cc(-c2ccc(F)cc2)on1)N1CCCCCC1 | 2.9 | 2.4 | 12.3* | 1.5 | -0.4
CCC[C@H]1[C@@H](OC(=O)NCc2cccc(C(F)(F)F)c2)CC[C@@]23CCCN2C(=O)CCC[C@@H]13 | x | -4.1 | 0.0 | x | -1.9
Fc1ccc(-c2ccc3c(n2)CCCN3Cc2ccccc2C(F)(F)F)cc1 | x | 0.7 | 3.3 | 0.5 | -1.0
CCOC(=O)[C@]12CCCCC/C=C\1N(Cc1ccc(OC)cc1)C(=O)[C@H]2CC(=O)N1CCSCC1 | x | -2.2 | 0.2 | -0.6 | -1.8
O=C(CN1C(=O)NC2(CCCC2)C1=O)Nc1ccc(OC(F)(F)F)cc1 | 9.7* | -1.7 | -1.1 | -0.1 | -0.9
O=C(O)C1CCCN(C(=O)/C=C/c2ccccc2)CC1 (centres undefined) | x | -2.3 | -2.1 | 0.1 | -1.4
COc1ccc(NC(=O)NNC(=O)CCn2nc(C)c([N+](=O)[O-])c2C)cc1OC | x | -0.2 | 0.0 | 1.0 | -0.3
CCOc1ccc(N(CC(=O)Nc2ccc(F)c(F)c2)S(=O)(=O)c2c(C)noc2C)cc1 | 4.4* | -1.0 | -0.6 | 1.0 | -0.7
O=C1CCCC2=C1[C@@]1(O[C@H]3C=CC=CN23)C(=O)N(c2ccccc2)c2ccccc21 | x | 1.1 | -1.3 | -0.6 | -1.4
SMILES | DAX1 inh-1 | hcDAF-12 act | hgDAF12 agonist | DAX1 inh-2 | ssDAF12 agonist
Cc1ccnc2nc(C(=O)Nc3nc4ccccc4s3)nn12 | 1.7 | 6.3* | 12.5* | 4.3* | 1.0*
Cc1ccsc1C(=O)OCC(=O)NC1CCCC1 | 1.5 | 5.0 | 5.1 | 2.3 | 0.3
COc1ccc(Br)cc1Cn1nnc(C(=O)Nc2ccc3c(c2)OCCO3)c1N | -0.5 | -2.2 | -2.9 | -0.7 | -1.7
c1ccc(Nc2nc3ccccc3n3nnnc23)cc1 | 1.7 | 3.6 | 7.0 | 1.6 | 0.1
Cc1c(N2C(=O)c3ccc(Br)cc3C2=O)c(=O)n(-c2ccccc2)n1C | 5.4* | -1.2 | -2.4 | -0.4 | -1.1
C=CC[C@H]1c2ccccc2[C@H]2N3N=Cc4ccccc4[C@H]3[C@H](CCc3ccccc3)C(=O)N2N1C(=O)c1ccccc1 | x | -3.6 | -1.4 | -1.1 | -1.3
COc1ccc2c(c1)CNC2CS(=O)(=O)NCc1ccc(F)cc1 (centres undefined) | x | 1.8 | 2.0 | -0.9 | 0.4
COC(=O)c1ccc(NC(=S)Nc2ccc(O)cc2)cc1 | -0.1 | -0.5 | -0.7 | -0.9 | -0.4
COc1ccc2c(c1)CO[C@H]([C@H](O)COC(C)=O)[C@H]2/C=C/c1ccccc1 | x | -1.9 | -2.3 | -1.0 | -0.7
O=C(NCc1csc(-c2cccs2)n1)C1CCCCC1 | 4.5* | 3.6 | 7.6 | 1.0 | 0.3
CC(=O)Nc1c(O)nc(SCC(=O)Nc2cccc(C)c2)[nH]c1=O | 1.1 | -0.3 | 0.4 | 0.1 | -0.8
O=C(Nc1ccc2c(c1)OCCO2)c1ccccn1 | -5.4 | 2.9 | 5.8 | 4.4* | -0.4
COc1ccc(OC)c(/C=N/N=C(\N)c2nonc2N)c1 | 3.4 | 3.7 | 8.8 | 0.2 | 0.1
CN(C)S(=O)(=O)c1ccc2c(c1)c(=O)c(C(=O)N1CCOCC1)cn2C | 5.9* | 1.9 | 2.7 | 0.8 | -1.8
CCOC(=O)C1(Cc2ccccc2Cl)CCN(C(=O)c2cc(C)on2)CC1 | 1.4 | 0.0 | 7.4 | 0.1 | -0.6
CC(c1ccc(F)cc1)n1cc(C(=O)NCCN(C)C)nn1 (centres undefined) | 5.5* | -0.8 | -0.2 | 0.3 | -0.7
CCCNC(=O)c1cc(C2CCCN(S(=O)(=O)c3cccs3)C2)on1 (centres undefined) | x | -2.3 | -2.4 | -1.0 | 1.1*
O=C(N/N=C/c1ccncc1)c1sc2ccccc2c1Cl | -0.2 | 1.9 | 1.8 | 3.9* | -1.5
Cc1cc(C)c2[nH]c(O)c(N=Nc3ccc(C(=O)O)cc3)c2c1 | -1.1 | 2.2 | 1.7 | 0.4 | 0.4
CC(C)(C)c1ccc(-c2nnc3n2N=C(c2ccc(Cl)cc2)CS3)cc1 | x | -0.2 | 0.4 | -1.2 | -1.9
O=C(O)CC(NC(=O)Cc1ccc([N+](=O)[O-])cc1)c1ccc2c(c1)OCO2 (centres undefined) | 4.4* | -0.7 | -0.7 | 0.1 | -0.4
N#CCCN(Cc1cccnc1)C(=S)NC(=O)c1ccccc1 | 4.6* | 2.2 | 1.4 | -1.2 | -1.0
Cc1ccc2[nH]c(C(=O)O)c(NC(=O)[C@@H]3C[C@@H]3c3ccccc3)c2c1 | 0.7 | 3.3 | 2.2 | -0.2 | 2.5*
CCOc1ccc2nc(NC(=O)Cn3[nH]c(=O)c4ccccc4c3=O)sc2c1 | 6.8* | 0.3 | 11.1* | 1.2 | -1.2

Compound activity deposited in PubChem BioAssay by The Scripps Research Institute Molecular Screening Center.
